Assay type in all cases: functional
Assay [1] relates to Plasmodium falciparum. Briefly: GSK_TCMDC: Inhibition of Plasmodium falciparum 3D7 in whole red blood cells, using parasite LDH activity as an index of growth. Test compounds present at 2uM.
For assay [2], the system named is Plasmodium falciparum. Nature of the assay: GSK_TCMDC: Inhibition of Plasmodium falciparum Dd2 in whole red blood cells, using parasite LDH activity as an index of growth. Test compounds present at 2uM.
The subject of assay [3] is HepG2. Briefly: GSK_TCMDC: Percent inhibition of human HepG2 cell line. Test compounds present at 10uM.

The Inhibition is the percentage by which the read-out fell short of the control. Higher therefore signals a strong effect. As for `O=C([C@H]1CCCCN1c1ccc([N+](=O)[O-])c2ccccc12)N1CCN(c2ncccn2)CC1`, the Inhibition in assay [1] is given as 97%; in assay [2], 5%; in assay [3], 50%.
On the same counts, the results for `CN(C)CCOc1ccc(N2CCN(CCCCNC(=O)c3ccc(NC(=O)c4ccc(Cl)cc4)cc3)CC2)cc1` are 99%, 98% and 13%.
With `Cc1ccc(-c2nc3cc(NC(=O)c4ccc([N+](=O)[O-])o4)ccc3o2)cc1Cl`, the Inhibition in assay [1] was found to be 100%; in assay [2] it was 97%; in assay [3], 24%.
For the compound `O=C(NCC1CC1)C1CCN(C(c2ccc(Cl)cc2)c2ccc(Cl)cc2)CC1`, the figures for the Inhibition in assay [1], in assay [2] and in assay [3] were 99%, 95% and 3%, respectively.
For `O=C(NCc1cccc(F)c1)Nc1cccc(-c2ccc(-c3nc4cc(F)ccc4[nH]3)cc2)c1`, the results for the Inhibition in assay [1], in assay [2] and in assay [3] were 84%, 0% and 46%, respectively.
As for `Cc1c(C(=O)N(C)C)sc2c1c(=O)n(Cc1ccccc1)c(=O)n2CC(=O)Nc1ccccc1F`, the Inhibition in assay [1] amounted to 97%; in assay [2] it was 98%; in assay [3] it was 13%.
For the compound `CCN1CCc2nc3ccccc3c(C(=O)Nc3ccc(C#N)cc3)c2C1`, the Inhibition in assay [1] is listed as 99%; in assay [2], 72%; in assay [3] it was 24%.
For `CN(C)Cc1ccc(-c2cccc(Nc3nccc(NCC(O)c4ccccc4)n3)c2)cc1` (configuration not stated), in that order: 100%, 100% and 74%.
On the same counts, the results for `ON=C(c1nc2ccccc2[nH]1)c1nc2ccccc2[nH]1` are 93%, 68% and 36%.
On the same counts, the results for `Cc1cccc(C(=O)NC(NC(=S)Nc2ccc([N+](=O)[O-])cc2)C(Cl)(Cl)Cl)c1` (configuration not stated) are 96%, 66% and 14%.
With `CSc1ccc(CN2CCC(NC(=O)c3ccc(-c4cccc(C(F)(F)F)c4)s3)CC2)cc1.O=C(O)C(F)(F)F`, the Inhibition in assay [1] worked out at 90%; in assay [2], 9%; in assay [3], 68%.
On to `COc1ccc(NC(=O)[C@H](CC(C)C)Nc2cc(C)nc(NCCc3ccc(F)cc3)n2)cc1.O=C(O)C(F)(F)F`, for which the Inhibition came out at 100% in assay [1], 79% in assay [2] and 1% in assay [3].
In the case of `Cl.O=C(NCCCCN1CCC(c2ccc3c(c2OCCO)CCCC3)CC1)c1ccc2oc(-c3ccc(C(F)(F)F)cc3)cc2c1`, the Inhibition is 93% in assay [1], 56% in assay [2] and 54% in assay [3].
For `CC1(C)N=C(N)N=C(N)N1c1cc(Cl)c(Cl)cc1Cl.Cl`, the Inhibition in assay [1] is reported as 95%; in assay [2], 0%; in assay [3], 11%.
`CC(C)c1ccc(NC(=O)NCC2CCCN(CCCCCNC(=O)/C=C/c3ccc(Cl)c(Cl)c3)C2)cc1` (configuration not stated): the Inhibition is reported as 98% in assay [1], 6% in assay [2] and 87% in assay [3].
Turning to `FC(F)(F)c1ccc2[nH]c(-c3ccc(-c4cccc(CNCc5ccccc5)c4)cc3)nc2c1.O=C(O)C(F)(F)F`, the Inhibition in assay [1] was found to be 100%; in assay [2] it was 43%; in assay [3], 0%.
Turning to `Cc1cc(Cl)ccc1NC(=O)Nc1ccc2nccc(N3CCN(C)CC3)c2c1`, the values for the Inhibition in assay [1], in assay [2] and in assay [3] were 100%, 74% and 0%, respectively.
`Cc1ccc(C(=O)c2oc3ccc4c(C)cc(=O)oc4c3c2C)cc1`: the Inhibition is recorded as 86% in assay [1], 48% in assay [2] and 0% in assay [3].
As for `COc1ccc(-c2nc3cccnc3n2CC(=O)Nc2cc(Cl)c(Cl)cc2Cl)c(OC)c1`, the Inhibition in assay [1] is on record as 100%; in assay [2] it was 17%; in assay [3], 99%.
Consider `CCc1ccc(CN2CCC(CNC(=O)c3cc(-c4cccc(Cl)c4)cs3)C2)cc1.O=C(O)C(F)(F)F` (configuration not stated), for which the Inhibition in assay [1] turned out to be 88%; in assay [2] it was 19%; in assay [3], 27%.
Turning to `Cc1cc(NC2CCCC2)nc(Nc2ccccc2)n1`, the Inhibition in assay [1] was found to be 100%; in assay [2] it was 75%; in assay [3] it was 26%.
Turning to `Cc1cnc(C(=O)Nc2cccc(-c3ccc(-c4nc5cc(F)ccc5[nH]4)cc3)c2)cn1`, the Inhibition in assay [1] was 100%; in assay [2], 13%; in assay [3] it was 19%.
Turning to `O=C(/C=C/c1ccc(Cl)c(Cl)c1)NCCCCCN1CCC(NC(=O)NCCc2ccccc2)CC1`, the Inhibition in assay [1] was 100%; in assay [2] it was 7%; in assay [3], 23%.
For `O=C(Nc1cccc(CN2CCCN(CC3CCCCC3)CC2)c1)c1cc2ccccc2s1.O=C(O)C(F)(F)F`, the Inhibition in assay [1] turned out to be 96%; in assay [2] it was 15%; in assay [3] it was 29%.
As to `CC(C)(C)c1nn(-c2ccc(Cl)cc2)c2[nH]c(=O)c(CNCc3ccc4c(c3)OCO4)cc12`, the figures for the Inhibition in assay [1], in assay [2] and in assay [3] were 100%, 98% and 15%, respectively.
As to `Cn1nccc1C(=O)NCCNCc1ccc(-c2cccc(-c3nc4cc(F)ccc4[nH]3)c2)cc1.O=C(O)C(F)(F)F`, the values for the Inhibition in assay [1], in assay [2] and in assay [3] were 100%, 98% and 37%, respectively.
`Cl.Nc1ccnc2ccc(OCCCCCCc3ccccc3)cc12`: the Inhibition was found to be 100% in assay [1], 99% in assay [2] and 96% in assay [3].
Turning to `CC(C)(C)c1ccc(N2C(N)=NC(N)=NC2(C)C)cc1Cl.Cl`, the Inhibition in assay [1] came to 94%; in assay [2], 3%; in assay [3] it was 51%.
With `Cc1cc(N(C)C)nc(Nc2ccc(NC(=O)C(C)Oc3ccccc3)cc2)n1` (configuration not stated), the results for the Inhibition in assay [1], in assay [2] and in assay [3] were 98%, 30% and 2%, respectively.

Source of the values: ChEMBL document CHEMBL1157539, “Thousands of chemical starting points for antimalarial lead identification” (Nature, 2010).
